Cycloheximide cs: affects cycloheximide protein synthesis inhibition readout, counter-screen; max response, %; cell reporter, cycloheximide protein synthesis inhibition counterscreen; AID 2314; 300,000 compounds, 12% hits; in the data active = max response mostly above about 13%, no sharp cut-off; inactive = mostly below about 14%; note: read at 38.3 µM for the half of the compounds with a filed dose; 0% is about no effect
Pf growth 48h: inhibits P. falciparum growth in the first generation, 48 h; P. falciparum luciferase growth in erythrocytes, 48 h; Potency, µM (highest dose often 28.7 µM), without a hit: at the top dose activity change, negative = inhibition, hits mostly inhibitors; 310,000 compounds, 5.9% hits; note: potency is the fitted concentration of half-maximal effect; % is set by controls: 0 for no effect and ±100 for the full control effect
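Here the parasites carry a stable luciferase gene and grow inside erythrocytes in Albumax-based RPMI medium with compound for one erythrocytic cycle. Activity is scored as loss of luminescent signal.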
NS1 function inh: blocks influenza NS1 protein function; 270,000 compounds, 0.4% hits; AID 2326; Potency, µM (series often up to 46.1 µM), without a hit: at the highest dose activity, positive = more growth; calls by dose curve; note: potency is the fitted concentration of half-maximal effect; actives are rising curves; nearly all actives have a fitted effect of over 50% in size
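A cell-based growth assay was used: compounds that relieve NS1-induced slow growth of budding yeast raise OD600. Assay medium was yeast nitrogen base with ammonium sulphate and -URA supplement, pH 6.0, with 2% galactose.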
Pf growth 96h: P. falciparum growth inhibition at 96 hour, primary screen for plastid delayed-death inhibitors; Potency, µM (titrated, usually from 28.7 µM), inactives show at the top dose activity change, negative = inhibition, actives largely listed as inhibitors; P. falciparum luciferase reporter growth, 96 h; AID 504834; 320,000 compounds, 6.9% hits; note: potency is the fitted concentration of half-maximal effect; % is set by controls: 0 for no effect and ±100 for the full control effect
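Two-generation exposure (96 h) targets delayed-death phenotype. Reporter parasites carrying integrated firefly luciferase, in red cells at 2% hematocrit and 0.05% parasitemia final, kept at 37 C, 5% CO2; luminescence loss indicates inhibition.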
Shiga toxin inh: Shiga toxin inhibition | Vero cells, Shiga toxin protein synthesis inhibition reporter | inhibition, % at 38.7 µM | 290,000 compounds, 9.2% hits | AID 2315; in the data active = inhibition mostly above about 28%, no sharp cut-off; inactive = mostly below about 43%; note: 0% is about no effect
FBPA Giardia inh: blocks Giardia fructose-bisphosphate aldolase activity; A8B2U2; purified Giardia FBPA; Potency, µM (top dose mostly 59.6 µM), without a hit: at the highest dose activity, negative = inhibition, most hits filed as inhibitors; 290,000 compounds, 0.71% hits; AID 2451; note: potency is the fitted concentration of half-maximal effect; % is set by controls: 0 for no effect and ±100 for the full control effect; nearly all actives have a fitted effect of over 55% in size
Target sequence (A8B2U2 whole entry, looked up): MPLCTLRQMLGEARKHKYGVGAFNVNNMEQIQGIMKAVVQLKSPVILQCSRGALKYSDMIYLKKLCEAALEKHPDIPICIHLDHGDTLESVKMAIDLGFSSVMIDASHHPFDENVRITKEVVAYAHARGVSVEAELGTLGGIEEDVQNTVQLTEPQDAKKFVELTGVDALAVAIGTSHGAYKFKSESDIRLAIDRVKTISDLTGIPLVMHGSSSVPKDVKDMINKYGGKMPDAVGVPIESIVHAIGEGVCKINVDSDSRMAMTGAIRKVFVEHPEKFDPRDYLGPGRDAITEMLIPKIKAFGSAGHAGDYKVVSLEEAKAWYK
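40 nM FBPA preincubated 10 min at RT with compound (up to 57.5 uM final), then substrate plus GAPDH/TPI/NAD/arsenate coupling and diaphorase/resazurin added. Fluorescence read after 20 min at RT, 525/598 nm.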
* hit, by the source's call; i = inactive; ? = inconclusive; . = no result given; [ ] = dose if it differs, or a comment. An excerpt weighted towards active compounds, which were near 21% of everything screened. Unless noted, calls come from the whole dose curve; as a rule, active = well fitted curve in the direction sought with a large enough effect; inconclusive = small, poorly fitted or top-dose-only effect, or another doubt; inactive = no such curve, though single readings can be large; an effect the other way counts as inactive or inconclusive.

SMILES	Cycloheximide cs	Pf growth 48h	NS1 function inh	Pf growth 96h	Shiga toxin inh	FBPA Giardia inh
OCCn1ccc(-c2ccccc2OCc2ccc(F)cc2)n1	-4	?	2%	?	-7	11%
O=C(c1ccccc1)c1cc2ccccc2oc1=O	37	89%	-7%	62%	60*	-2%
O=C(Nc1ccc(Cl)cc1C(=O)O)c1ccc2c(c1)C(=O)N(Cc1ccco1)C2=O	-4	-5%	-34%	11%	-4	20%
Cc1noc(C)c1-c1cc(NC2CC2)ncn1	.	.	.	.	.	-7%
Brc1ccc2c(c1)C(OC1CN3CCC1CC3)c1ccccc1CS2 (stereo not given)	-8	?	6%	10µM*	-22	-2%
Cc1ccc(-c2noc(-c3ccccc3C(=O)N3CCOCC3)n2)cc1	12	.	-7%	-26%	2	4%
Cn1nc(C(=O)Nc2nc(-c3ccccn3)cs2)c2ccccc2c1=O	.	4.1µM*	.	3.3µM*	.	.
CCOC(=O)c1cc(S(=O)(=O)Nc2ccc(F)cc2F)cn1C	-4	16%	-4%	29%	-1	.
COc1cccc(C(=O)Nc2c(F)c(F)c(F)c(F)c2F)c1	-2	20%	-12%	-7%	9	-2%
Cc1ccc(OCC(=O)Nc2ccc(S(=O)(=O)N(C)C3CCN(C)CC3)cc2)c(C)c1	-2	12µM*	-8%	?	-6	.
COc1ccc(/C=N/Nc2nc(C)cc(-c3ccccc3)n2)c(OC)c1	1	-11%	-5%	?	-9	6%
CCOC(=O)c1cccc(NC(=O)c2cncc(Br)c2)c1	41*	?	2%	-23%	46*	10%
Cc1csc(NC(=O)Nc2ccc(Cl)cc2)n1	48*	.	0%	.	62*	-3%
COc1ccc2c(CC(=O)Nc3nccs3)coc2c1	31*	1%	4%	65%	77*	0%
COc1ccc(C)cc1NC(=O)c1nnn(Cc2cc(C)ccc2C)c1N	5	.	10%	5.2µM*	16	2%
CCN(CC)S(=O)(=O)c1ccc(Cl)c(C(=O)NC)c1	-2	16%	2%	-15%	-10	3%
N/C(=N\OC(=O)c1ccoc1)c1ccc(Br)cc1	74*	311%	-176%	12%	90*	-5%
COc1ccc(S(=O)(=O)CCC(=O)NCCc2ccc(S(N)(=O)=O)cc2)cc1	11	-12%	0%	9.3µM*	-8	10%
Cc1nn(-c2ccccc2)nc1C(=O)c1c(C)[nH]n(-c2ccccc2)c1=O	16	-12%	-2%	14%	-4	20%
COc1ccc(C2=NOC(C(=O)Nc3cccnc3Cl)C2)cc1 (stereo not given)	-2	-13%	-12%	?	6	2%
O=C(/C=C/c1ccc(O)c(O)c1)c1ccc(O)cc1O	10*	.	.	.	35*	-12%
Cc1nc(-c2ccc(-c3ccon3)s2)no1	21*	122%	-7%	34%	53*	5%
Cc1cc(NC(=O)CC2CCCC2)n(-c2nc3ccccc3[nH]2)n1	3	?	-15%	5.9µM*	-12	-13%
COc1ccccc1/C=C/C=N/NC(=O)c1ccc2nc[nH]c2c1	-6	?	.	9.3µM*	-20	-29%
CCc1nc2ccc(C(=O)NCCc3ccc(OC)c(OC)c3)cc2nc1CC	-6	-11%	-7%	?	3	1%
SMILES	Cycloheximide cs	Pf growth 48h	NS1 function inh	Pf growth 96h	Shiga toxin inh	FBPA Giardia inh
COc1cccc(CCNC(=O)CCc2nnc(Cc3cc(OC)ccc3OC)o2)c1	28*	-12%	-15%	-22%	23*	5%
Cc1nn(CCCC(=O)NCCc2ccc(Cl)cc2)c(=O)c2nn(-c3ccccc3)c(C)c12	-1	-13%	-2%	13µM*	22	.
O=[N+]([O-])c1ccc2nc(-c3ccccc3)[nH]c2c1	42*	118%	-21%	?	25	-19%
CCn1c(COc2cccc(OC)c2)nnc1SCC(=O)NC1CCCC1	36*	-27%	21%	?	-9	-3%
Cc1c(C(=O)NCc2cccnc2)oc2ccc(S(=O)(=O)N3CCCC(C)C3)cc12 (stereo not given)	0	?	-31%	5.9µM*	22	21%
C=C1CCN([C@H](C(=O)NCc2ccc(OC)cc2)C(C)C)S(=O)(=O)c2ccccc21	3	?	10%	?	-3	-3%
c1ccc(Nc2ccc3c4c(cccc24)CC3)cc1	3	?	?	-1%	2	-19%
CCCn1c(=O)c(C(=O)NCc2ccco2)c(O)c2ccccc21	4	21%	.	?	-2	-1%
CCN(Cc1ccccc1)c1ccc(/C=N/N2CCOCC2)cc1	36*	32%	-25%	59%	28*	2%
CCn1c(=S)[nH]c2c(c1=O)C(C)(C)Cc1ccccc1-2	-6	47%	?	27%	-4	10%
N=c1c2c(ncn1CCCO)Oc1cc(O)ccc1C2c1ccccc1 (stereo not given)	-4	?	2%	?	24	1%
CCC(C)c1ccc(S(=O)(=O)N2CCN(C(=O)COc3ccc4c(C)cc(=O)oc4c3)CC2)cc1 (stereo not given)	5	.	-57%	?	-16	1%
CC(=O)Nc1nn(C)c2nc3ccc(C)cc3cc12	-3	-23%	2%	-27%	-7	-6%
CCCCc1ncc(/C=C(\Cc2cccs2)C(=O)O)n1Cc1ccc(C(=O)O)cc1	.	-7%	.	-8%	.	.
COc1cccc(Nc2nnc(SCC(=O)N(CC(C)C)CC(C)C)s2)c1	-4	?	4%	1.3µM*	-5	-2%
C=CCNC(=O)[C@H]1N2C(=O)c3ccccc3C2SC1(C)C (stereo not given in full)	0	13%	3%	13%	35	-22%
CC(=O)c1ccc(NC(=O)CN2CCCC2)cc1	27*	33%	12%	?	28*	-5%
OCCOc1ccc(CN2CCCC(N3CCN(c4ccc(F)cc4)CC3)C2)cc1 (stereo not given)	-2	-36%	9%	358%	-2	0%
COc1cccc(N2CCN(C(=O)c3cc4c(s3)-c3ccccc3OC4)CC2)c1	-1	-2%	-6%	4.1µM*	-3	-5%
CCN1/C(=N\N)c2cccc3cccc1c23	-6	-8%	6%	?	-5	10µM*
COc1cc(C(=S)N2CCCC2)cc(OC)c1OC	-1	32%[1.15 µM]	0%	139%	15	-13%
COCCn1c(=O)c(-c2cc(F)cc(F)c2)nc2cnc(Oc3cccc(Cl)c3)nc21	.	.	.	.	.	-20%
CCN(CC(=O)Nc1cccc(C(C)=O)c1)S(=O)(=O)c1ccccc1	-2	?	6%	9.3µM*	3	0%
CN(C)c1nc(-c2cccnc2)nc(-c2ccccc2)c1C#N	-1	?	3%	?	-7	6%
COc1ccc(OCCCC(=O)NNC(=O)c2ccncc2)cc1	.	-1%	.	-4%	.	.

Bioassay records from PubChem BioAssay.
